USP1 inh – blocks the human USP1/UAF1 deubiquitinase complex. O94782. recombinant USP1/UAF1, Ub-Rhodamine cleavage fluorescence. Potency, µM (doses to about 57.1 µM), usual class: inhibitors. 390,000 tested, 0.23% active. AID 743255; note: nearly all actives have a fitted effect of over 60% in size
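USP1/UAF1 complex at 1 nM was preincubated with compound for 15 min at room temperature, then Ub-Rho substrate (150nM final) was added. Fluorescence (480/540 nm) was read kinetically, 6 reads every 60 seconds.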
PI5P4K alpha inh – blocks human PI5P4K alpha kinase activity | max response, % | 330,000 tested, 1.2% active | PI5P4Kalpha enzyme, ADP-Glo luminescence, 60 min; active compounds read low | AID 652105; active = max response of -50% or lower; inconclusive = between -30% and -50%; inactive = -30% or higher; note: value at the top dose of about 77 µM
Target sequence (P48426 whole entry, looked up): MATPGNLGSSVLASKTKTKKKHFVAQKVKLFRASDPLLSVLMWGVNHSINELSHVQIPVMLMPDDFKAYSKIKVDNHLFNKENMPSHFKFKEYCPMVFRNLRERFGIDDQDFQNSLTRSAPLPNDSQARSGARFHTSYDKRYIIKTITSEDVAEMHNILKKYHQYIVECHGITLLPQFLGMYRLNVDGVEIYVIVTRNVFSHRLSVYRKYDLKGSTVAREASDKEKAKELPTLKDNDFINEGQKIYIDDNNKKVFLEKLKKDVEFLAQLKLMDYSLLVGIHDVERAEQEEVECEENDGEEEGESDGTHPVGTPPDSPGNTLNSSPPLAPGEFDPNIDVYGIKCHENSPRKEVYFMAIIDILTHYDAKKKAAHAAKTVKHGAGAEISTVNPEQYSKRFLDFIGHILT
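Controls without substrate or without enzyme flank wells where PI5P4Kalpha converts substrate using 5 microM ATP (final). Incubation lasts 60 minutes at room temperature; ADP formed is read by ADP-Glo luminescence.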
USP2a inh – inhibitors of human ubiquitin-specific protease USP2a; 330,000 tested, 0.01% active; O75604; USP2 core, Ub-CHOP2 coupled fluorogenic reporter, 485/531; Potency, µM (doses to about 38.3 µM), most hits filed as inhibitors
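Deubiquitinase activity read as fluorescence (485/531 nm) after Ub-CHOP2 cleavage activates the enterokinase reporter on its substrate; USP2 core 10nM, Ub-CHOP2 and substrate 25nM each, 30min compound preincubation then 60min RT; data normalized to NEM, curves fitted.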
PLK1 PBD block – blocks phosphopeptide binding to human PLK1 polo-box domain. P53350. Plk1 PBD binding of FITC phosphopeptide, fluorescence polarization. Potency, µM, hits mostly inhibitors. 360,000 tested, 2.8% active. AID 720504; note: series mostly up to about 57 µM; nearly all actives have a fitted effect of over 65% in size
WRN inhibitor – blocks human WRN helicase | Q14191 | WRN helicase unwinding, fluorescent forked duplex, kinetic | Potency, µM (top dose mostly 114 µM), usual class: inhibitors | 360,000 tested, 0.46% active | AID 651768; note: nearly all actives have a fitted effect of over 55% in size
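Primary qHTS, 1536-well format. 20 nM WRN + compound, 15 min RT; start with 100 nM forked fluorophore/quencher duplex, 2 mM ATP (final); kinetic read ex 525/em 598 nm.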
Numbers stand for hits; n = inactive; u = inconclusive; x = no result shown; [ ] = remark or other dose. A selection: hits, their analogues and other compounds. The true share with any hit is near 3.3%. Unless noted, calls come from the whole dose curve; as a rule, active = well fitted curve in the direction sought with a large enough effect; inconclusive = small, poorly fitted or top-dose-only effect, or another doubt; inactive = no such curve, though single readings can be large; an effect the other way counts as inactive or inconclusive.

SMILES | USP1 inh | PI5P4K alpha inh | USP2a inh | PLK1 PBD block | WRN inhibitor
CCC(=O)N1CCc2cc(S(=O)(=O)NCCC(=O)Nc3ccc(OC)c(Cl)c3)ccc21 | n | x | x | x | x
Cc1ccccc1C(=O)Nc1ccc2c(C#N)c3nc4ccccc4nc3n2c1 | n | u | n | n | 56.2µM
Cc1nc(C)c(-c2csc(Nc3ccc(O)c(C(=O)O)c3)n2)s1 | n | -74.5 | n | u | n
COc1ccc(N2CC(NC(=O)C(=O)c3c[nH]c4ccccc34)CC2=O)cc1 (stereo not given) | n | x | x | x | x
O=C(NNC(=O)c1cccc(-n2cccc2)c1)c1ccc(F)cc1 | n | -67.7 | n | n | u
Cc1cc(NC(=O)CSCC(=O)OCC(=O)c2cccc(Br)c2)no1 | n | -61.6 | n | n | n
CC1=CC2=NC(=O)/C(=C\c3cccn3CCOc3ccccc3C)C(=N)N2O1 | n | n | n | 26.7µM | n
CC(C)(C)c1ccc(C(=O)NC2(C(F)(F)F)C(=O)Nc3c2c(=O)[nH]c(=O)n3-c2ccccc2)cc1 (stereo not given) | n | x | x | x | x
O=C(O)CCCN1C(=O)/C(=C\c2ccc(-c3nc4ccccc4s3)o2)SC1=S | u | n | n | 11µM | n[11.6 µM]
Cc1cc2oc(=O)c(CC(=O)O)c(C)c2c2occ(C(C)(C)C)c12 | n | n | n | 30µM | n
CC(=O)Nc1ccc(NC(=O)c2ccc(COc3ccccc3)cc2)cc1 | n | n | n | n | n
CC(=O)NC1C(OCc2ccccc2)OC2COC(c3ccccc3)OC2C1OCC(=O)O (stereo not given) | n | n | n | 21µM | n
CCOC(=O)c1c(NC(=O)Cn2cnc([N+](=O)[O-])n2)sc2c1CCCC2 | n | n | n | u | n
Cc1ccc(Cn2ccn(Cc3ccc(C)cc3)c(=O)c2=O)cc1 | n | x | x | x | x
O=c1c(O)cccc2cc(O)c(O)c(O)c12 | u | -83.4 | n | 8.44µM | 3.98µM
NNc1nc(Nc2ccc([N+](=O)[O-])cc2)nc(N2CCCCCC2)n1 | n | n | n | n | n
CCc1ccc(NC(=O)C2CCCN(S(=O)(=O)c3ccc4c(c3)oc(=O)n4C)C2)cc1 (stereo not given) | n | x | x | x | x
Cc1ccc(N2C3=C(C(=O)CC(C)(C)C3)C(c3cn(C)nc3C)C3=C2CC(C)(C)CC3=O)cc1 | n | u | x | 3.8µM | n
CCCC(=O)OCc1cnc(C)c2oc(=O)c(C(=O)Nc3cccc(C(F)(F)F)c3)cc12 | n | x | x | x | x
COc1cccc(CC(=O)Nc2ccc(S(=O)(=O)Nc3nc(C)cc(C)n3)cc2)c1 | n | n | n | 13µM | n
C/C(=N\NC(=O)c1cc(-c2ccncc2)nc2ccccc12)c1ccc(N2CCOCC2)cc1 | n | n | n | 29.9µM | n
O=C(c1ccc(O)cc1)c1ccc(O)cc1O | n | n | n | n | n
CCC(=O)N1CCc2cc(S(=O)(=O)NCCC(=O)NCc3ccc(C)cc3)ccc21 | n | x | x | x | x
O=C(CSc1ncnc2sc3c(c12)CCCC3)c1ccccc1 | n | n | n | n | n
C#CCn1c(C2CC(=O)N(c3ccc(OC)cc3)C2)nc2ccccc21 (stereo not given) | n | x | x | x | x
SMILES | USP1 inh | PI5P4K alpha inh | USP2a inh | PLK1 PBD block | WRN inhibitor
O=C(CC1NCCc2ccccc21)Nc1ccccc1 (stereo not given) | n | n | n | n | n
COc1ccccc1OCCOc1ccc(/C=C2/C(=N)N3OC(C)=CC3=NC2=O)cc1OC | n | n | n | n | u
CC1=C(C(=O)Nc2ccc(C)cc2C)C(c2ccc(O)cc2)n2nnnc2N1 (stereo not given) | n | x | x | x | x
CCOc1ccc(NC(=O)Nc2cc(-c3ccccc3)sc2C(=O)OC)cc1 | n | n | n | n | n
Cc1ccc(NC(=O)CN2C(=O)CC(c3ccc(C)c(C)c3)=Nc3ccccc32)cc1 | n | x | x | x | x
O=C(O)c1ccc(-c2ccc(/C=c3/sc4nc5ccccc5n4c3=O)o2)cc1Cl | 28µM | -64 | n | n | u
O=C(CSc1nccc(=O)[nH]1)c1ccco1 | n | n | n | n | n
Cc1nn(CC(=O)OCC(=O)Nc2c(C(C)C)cccc2C(C)C)c(C)c1[N+](=O)[O-] | n | n | n | 29.9µM | n
Cc1ccc(CSc2nc3ccccc3c(=O)n2Cc2ccco2)cc1 | n | n | n | 26.7µM | n
CC1CCc2c(sc3ncnc(SCC(=O)N(C)C4CCS(=O)(=O)C4)c23)C1 (stereo not given) | n | n | n | 27µM | n
COc1cccc(/C=C2/C(=O)NN(c3ccccc3)C2=O)c1 | n | n | n | 5.3µM | n
N#C/C(=C\c1ccc[nH]1)C(=O)Nc1ccccc1[N+](=O)[O-] | n | -65 | n | n | n
O=C(CCN1C(=O)/C(=C/c2cccs2)SC1=S)Nc1ccc(C(=O)O)c(O)c1 | u | -58 | n | 27µM | n[11.6 µM]
CN1\C(=C/C=C/C=C/C=[N+](C)C)C(C)(C)c2ccccc21 | 25µM | u | u | n | 4.2µM
CCCCCCCCCCCCCCCCCCNc1ccn(C2OC(COP(=O)(O)OCC3OC(n4cc(F)c(=O)[nH]c4=O)CC3O)C(O)C2O)c(=O)n1 (stereo not given) | u | -69 | x | 27µM | 40µM
COc1ccc(/C=C2/CCC(CN3CCOCC3)C2=O)cc1 (stereo not given) | n | n | x | 5.32µM | 14.1µM
CC(C)CCNC(=O)c1cn(C)c2ccc(S(=O)(=O)N3CCOCC3)cc2c1=O | n | x | x | x | x
O=C(CCN1C(=O)S/C(=C\c2ccccc2)C1=O)Nc1ccc(O)cc1C(=O)O | n | u | n | n | n
Clc1ccccc1Cn1cccc1C1=NC(Cc2ccccc2)CO1 (stereo not given) | n | x | x | x | x
O=C(O)C(Cc1ccccc1)N1C(=O)/C(=C/C=C/c2ccco2)SC1=S (stereo not given) | u | -99 | u | 2.7µM | 10µM
COc1cc(C2Nc3cc(Cl)c(S(N)(=O)=O)cc3S(=O)(=O)N2)ccc1OCc1ccccc1 (stereo not given) | u | n | n | 23.8µM | n
Cc1csc(Nc2ccccc2)n1 | n | n | n | 29.9µM | n
O=C(N/N=C/c1ccc(OC(=O)c2ccccc2)cc1)c1cccnc1 | n | n | n | n | 56µM
CCCCN(CCCC)CCNC(=O)Cn1nc(CC)n2c(cc3sc(C)cc32)c1=O | n | x | x | x | x
CCc1cccc(NC(=O)Cn2nc3c4cc(F)ccc4n(Cc4cccc(C)c4)cc-3c2=O)c1 | n | x | x | x | x
SMILES | USP1 inh | PI5P4K alpha inh | USP2a inh | PLK1 PBD block | WRN inhibitor
O=[N+]([O-])c1ccc(Oc2ccc(C(F)(F)F)cn2)cc1 | n | n | n | n | n
Cc1ccc(S(=O)(=O)Nc2ccc3ccccc3c2[N+](=O)[O-])cc1 | n | n | x | 30µM | n
Cc1ccccc1NC(=O)C1C2/C=C\CCCCC21 (stereo not given) | n | n | n | n | n
Cc1ccc(C2=CC(c3ccccc3F)n3c(nc4ccccc43)N2)cc1C (stereo not given) | n | x | x | x | x
Cn1c(=O)c2c(nc(CN3CCN(c4ccccc4F)CC3)n2Cc2ccc(F)cc2)n(C)c1=O | n | x | x | x | x
CC(C)(C)c1ccc(-c2nc3[nH]c(=O)cc(NC(=O)c4ccco4)n3n2)cc1 | n | n | n | 24µM | n
N#Cc1c(SCC(=O)O)nc(N2CCCCC2)c2c1CCCC2 | n | n | n | n | n
COc1ccc(C(C#N)=C2C=CC(=NO)C=C2)cc1 | n | n | n | 27µM | n
COC(=O)c1ccc(C2C(C(=O)c3cc4ccccc4o3)=C(O)C(=O)N2c2cc(C)on2)cc1 (stereo not given) | n | n | n | u | n

Screening results deposited in PubChem BioAssay by National Center for Advancing Translational Sciences (NCATS).
